# A selection: hits, their analogues and other compounds. The true share with any hit is near 18%.
# DT40 TDP1 CPT: qHTS for Inhibitors of human tyrosyl-DNA phosphodiesterase 1 (TDP1): qHTS in cells in presence of CPT; chicken DT40 Tdp1-/-;hTDP1 cells + 20 nM CPT, ATP luminescence, 48 h; Potency, µM (titrated, usually from 46.2 µM), inactives show at the highest dose activity change, negative = growth inhibition, actives largely listed as inhibitors; 420,000 tested, 12% active; AID 686979, 2013; further: potency means the concentration at half of the fitted maximal effect; nearly all actives have a fitted effect of over 55% in size
#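 Chicken DT40 Tdp1-/- cells complemented with human TDP1, 400 cells/well, exposed to compounds plus 20 nM camptothecin for at least 48 h at 37 C; viability read as ATP content by CellTiter-Glo luminescence.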
# Gal4-VP16 FLuc: VP16 counterscreen qHTS for inhibitors of ROR gamma transcriptional activity | 310,000 tested, 3.5% active | Potency, µM (highest dose often 53.6 µM), for inactives: top-dose activity, negative = inhibition, actives largely listed as inhibitors | Drosophila S2 Gal4-VP16 UAS-luciferase, luminescence, 20 h | AID 2546, 2010;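 further: Gal4-VP16 expression switched on by copper sulfate through the metallothionein promoter; potency means the concentration at half of the fitted maximal effect; nearly all actives have a fitted effect of over 50% in size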
# RORgamma inh: qHTS for inhibitors of ROR gamma transcriptional activity. Nuclear receptor ROR-gamma (Mus musculus), P51450. Drosophila S2 Gal4-RORgamma UAS-luciferase reporter, 20 h. Potency, µM (top dose mostly 53.6 µM), inactives show at the highest dose activity change, negative = inhibition, usual class: inhibitors. 310,000 tested, 5.4% active. AID 2551, 2010; further: potency means the concentration at half of the fitted maximal effect; nearly all actives have a fitted effect of over 60% in size
# Target sequence (P51450 whole entry, looked up, the tested form may be a part): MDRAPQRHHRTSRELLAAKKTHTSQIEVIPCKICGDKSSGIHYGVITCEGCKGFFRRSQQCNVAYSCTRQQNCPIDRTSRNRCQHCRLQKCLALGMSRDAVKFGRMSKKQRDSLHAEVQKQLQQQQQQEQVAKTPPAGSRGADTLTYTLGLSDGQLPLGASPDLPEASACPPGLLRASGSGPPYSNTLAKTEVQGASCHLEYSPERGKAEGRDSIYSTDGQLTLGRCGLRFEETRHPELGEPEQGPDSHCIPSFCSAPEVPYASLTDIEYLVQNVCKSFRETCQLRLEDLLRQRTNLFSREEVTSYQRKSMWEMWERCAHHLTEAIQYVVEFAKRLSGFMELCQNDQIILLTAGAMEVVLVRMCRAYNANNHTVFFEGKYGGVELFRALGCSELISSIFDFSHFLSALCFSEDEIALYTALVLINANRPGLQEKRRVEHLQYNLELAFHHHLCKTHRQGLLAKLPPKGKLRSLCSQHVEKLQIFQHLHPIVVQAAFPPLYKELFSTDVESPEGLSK
#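 Using a luciferase readout, inhibitors were identified by reduced reporter activity in Drosophila cells coexpressing a copper-inducible Gal4–ROR gamma fusion and UAS-driven Photinus luciferase, incubated 20 hr after 700 uM copper sulfate.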
# DT40 TDP1 no CPT: qHTS for Inhibitors of human tyrosyl-DNA phosphodiesterase 1 (TDP1): qHTS in cells in absence of CPT | 420,000 tested, 15% active | Potency, µM (series often up to 46.2 µM), for the others: top-dose activity change, negative = growth inhibition, usual class: inhibitors | DT40 Tdp1-/- hTDP1 cells, no CPT, ATP luminescence, 48 h | AID 686978, 2013; further: potency means the concentration at half of the fitted maximal effect; nearly all actives have a fitted effect of over 55% in size
#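 A cellular qHTS used chicken DT40 cells lacking endogenous Tdp1 but carrying stably transfected human TDP1. Compounds were applied without camptothecin, and cell growth kinetics were judged by ATP-dependent luminescence after ≥48 hr.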
# LDHA inh: qHTS assay for inhibitors of human lactate dehydrogenase; L-lactate dehydrogenase A chain (Homo sapiens), P00338; purified LDHA, NADH/diaphorase-resazurin fluorescence; active compounds read low; activity change, % (values are at about 110 or 230 µM); 480,000 tested, 0.15% active; AID 1347041, 2019; in the data active means activity change below about -30%; inconclusive means mostly about -25% to -30%;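 further: plate controls were DMSO wells for no effect and wells without enzyme for full effect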
#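 Resorufin fluorescence (ex540/em590), read at 0 and 20 min after diaphorase/resazurin addition, reports the NADH left after a 5 min room-temperature reaction of 2 nM human LDH5 with 0.06 mM NADH and 0.2 mM pyruvate.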
# IL1B secr inh: qHTS for Inhibitors of Inflammasome Signaling: IL-1-beta AlphaLISA Primary Screen; THP-1 LPS/ATP IL-1B secretion, AlphaLISA, 16 h; active compounds read low; activity change, % at 57.5 µM; 360,000 tested, 4.7% active; AID 743279, 2014; in the data active means activity change below about -50%; inconclusive means mostly about -30% to -49%
#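 THP-1 cells pretreated 1 hr with compounds (up to 57.5 uM final), then stimulated with LPS (250 ng/mL final) plus ATP (1.25 mM final); secreted IL-1B measured by AlphaLISA after 16 hr, decreased signal indicating inhibition.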
# Numbers without * were called inactive; ? = inconclusive; nt = no result shown; [ ] = another dose, or the depositor's remark. Unless noted, the call rests on the fitted dose curve; in most records, active means well fitted curve in the direction sought with a large enough effect; inconclusive means small, poorly fitted or top-dose-only effect, or another doubt; inactive means no such curve, though single readings can be large; an effect the other way counts as inactive or inconclusive. Unless noted, on the % scale 0 is the no-effect control and ±100 the full control effect.
SMILES,DT40 TDP1 CPT,Gal4-VP16 FLuc,RORgamma inh,DT40 TDP1 no CPT,LDHA inh,IL1B secr inh
CCOc1ccc(C(C)NC(=O)Cc2ccccc2C)cc1 (stereo not drawn),nt,nt,nt,nt,-1,nt
CC(C)NC(=O)N(C)C[C@H]1Oc2cc(Br)ccc2S(=O)(=O)N([C@H](C)CO)C[C@H]1C,-26%,nt,nt,-7%,-10,21
CCN(CC)S(=O)(=O)c1ccc(=O)n(CCOc2ccc(C#N)cc2)c1,nt,nt,nt,nt,-4,nt
COc1ccc(Oc2ncc3ncc(=O)n(Cc4cccs4)c3n2)cc1,?,-2%,3%,23µM*,nt,nt
COc1ccc(-c2ccc(SCC(=O)c3ccccc3)nn2)cc1OC,?,5%,18%,13µM*,-2,-8
CCOc1ccc(N/C(N)=N/c2nc(CSc3nnnn3-c3ccccc3)cc(=O)[nH]2)cc1,16µM*,3%,23%,?,-10,0
Cc1ccc(S(=O)(=O)N2CCC(=O)N(CCOCc3ccc(C(F)(F)F)cc3)CC2)cc1,4.6µM*,?,-21%,8.2µM*,3,?
CO[C@@H]1CN(C)C(=O)c2ccc(NC(C)=O)cc2OC[C@@H](C)N(C(=O)NC2CCCCC2)C[C@H]1C,-5%,nt,nt,6%,-3,29
Cc1cccc(N2CCN(C(=O)Cn3nc(Cc4cccnc4)c4ccccc4c3=O)CC2)c1C,13µM*,nt,nt,8.2µM*,1,nt
O=c1[nH]c(Cc2ccc(Cl)cc2)nc2ccccc12,32%,-10%,15%,-8%,-7,0
Cc1ccc(CCNC(=O)CCS(=O)(=O)c2ccc3c(c2)NC(=O)CS3)cc1,nt,nt,nt,nt,8,nt
COc1ccccc1NC(=O)c1cc2n(n1)C(C(F)(F)F)CC(c1ccc3c(c1)OCO3)N2 (stereo not drawn),16µM*,-6%,-2%,18µM*,-3,?
CCC(=O)N1CCc2cc(S(=O)(=O)NCCC(=O)Nc3ccc(C)cc3C)ccc21,?,nt,nt,23µM*,-4,nt
Cc1cc(C)c(CN2CCN(CCCn3cnc(C(=O)Nc4ccc(C)c(C)c4)n3)CC2)c(C)c1,?,nt,nt,15µM*,-11,?
Nc1c(-c2nc(-c3ccccc3)cs2)c2ccccn2c1C(=O)c1ccc2c(c1)OCO2,18µM*,nt,nt,6.5µM*,-7,nt
O=C(CNC(=O)c1ccc(S(=O)(=O)N2CCCC2)cc1)N/N=C/c1c(Cl)cccc1Cl,?,-14%,42%,?,-5,-58*
C/C(=N\NC(=O)C1CC1c1ccccc1)c1ccc(C2CCCCC2)cc1 (stereo not drawn),nt,nt,nt,nt,-24,nt
CCOc1ccc(CCNC(=O)CN2C(=O)c3cccnc3Oc3ccc(C)cc32)cc1OCC,21µM*,1%,-24%,?,0,12
O=C(C[C@H]1C[C@H](C(=O)N2CCOCC2)[C@@]2(CCC3CCCC3)c3[nH]c4cc(-c5ccco5)ccc4c3CCN2C1=O)NCc1cccc(C(F)(F)F)c1,16µM*,nt,nt,?,0,-53*
COc1ccccc1CN1CCN(Cc2nc(-c3ccc(C)cc3)oc2C)CC1,21µM*,0%,-27%,?,-3,0
COc1ccc(Nc2nc(-c3ccccc3)nc3ccccc23)cc1S(=O)(=O)N1CCOCC1,15µM*,-22%,?,8.2µM*,-2,-74*
O=C(NCC(O)c1nc2ccccc2[nH]1)c1cc([N+](=O)[O-])ccc1F (stereo not drawn),?,nt,nt,?,-8,-87*
CCOCCn1c(=O)c2c(nc(-n3nc(C)c(C)c3C)n2C(C)C)n(C)c1=O,nt,nt,nt,nt,9,nt
CCOC(=O)c1cc(NC(=O)C(c2ccccc2)c2ccccc2)ccc1N1CCOCC1,nt,nt,nt,nt,10,nt
CC(=O)Nc1ccc(C(=O)CSc2ncnc3sccc23)cc1,nt,nt,nt,nt,1,nt
SMILES,DT40 TDP1 CPT,Gal4-VP16 FLuc,RORgamma inh,DT40 TDP1 no CPT,LDHA inh,IL1B secr inh
CC(C)(C)c1ccc(C(=O)NC(=S)NNC(=O)COc2ccccc2)cc1,13µM*,2.8µM*,2.5µM*,16µM*,0,78
c1ccc(-c2cc(-c3ccncc3)nc3ccc4ccccc4c23)cc1,?,?,8.9µM*,?,-6,-25
CC(C)c1ccc(NS(=O)(=O)c2c[nH]c3ccc([N+](=O)[O-])cc23)cc1,nt,nt,nt,nt,0,nt
COc1ccc(C(=O)N2CCN(c3nc4c(C)c(Cl)ccc4s3)CC2)c(OC)c1,16µM*,nt,nt,9.2µM*,-4,nt
COc1ccc(N(C)S(=O)(=O)c2ccc(Cl)c(C(=O)NCCc3ccc(Cl)cc3)c2)cc1,9.2µM*,0%,?,12µM*,-1,-56*
CCN(CC)S(=O)(=O)c1cccc(C(=O)N/N=C/c2ccccc2OCC(=O)O)c1,-13%,8%,11%,-15%,-5,7
COc1cccc(OCC(=O)NCc2cccc(CN3CCCC3)c2)c1,nt,nt,nt,nt,-1,nt
COc1ccc(-c2nc3c(c4nnc(SC(C)C(=O)Nc5ccccc5)n24)COC(C)(C)C3)cc1 (stereo not drawn),0%,-7%,14%,-3%,-6,9
Cc1nc(NC(=O)c2ccc(Br)s2)sc1C(=O)N(C)C,-1%,22%[0.365 µM],?,-1%,-15,?
CCOc1ccc(-c2nnc(NC(=O)Cc3ccc(OC)cc3)o2)cc1,4%,4.5µM*,1.8µM*,-20%,-6,-5
COc1ccc(C2C3C=CCC(C)C3C(=O)N2Cc2ccccc2)cc1Cl (stereo not drawn),nt,1%,6%,nt,nt,nt
COC(=O)c1cccc(C23CC4(C2)[C@H](CN(Cc2cccnc2)[C@@H]4c2ccccc2)C3c2ccc(C(F)(F)F)cc2)c1 (stereo partly drawn),16µM*,1%,-28%,16µM*,-10,42
CC1=Nc2ccc(C)c3nc(C)cc(c23)N1c1ccc(C)cc1,?,nt,nt,16µM*,-6,0
O=C(N/N=C/c1ccc(OC(=O)c2ccccc2Cl)cc1)c1ccccn1,-2%,-4%,-29%,-20%,0,7
CCC(C)NC(=O)CCCc1nnc2n(CC(C)C)c(=O)c3sccc3n12 (stereo not drawn),2%,nt,nt,-10%,-6,nt
Cc1ccc(S(=O)(=O)Oc2cccc(N3C(=O)C4CC=CCC4C3=O)c2)cc1 (stereo not drawn),16µM*,-4%,32%,?,0,17
COc1ccc(NC(=O)CSc2nc3ccccc3n2CC(=O)N(C)c2ccc(F)cc2)cc1,?,nt,nt,15µM*,-11,nt
COC(=O)c1sc2nc(N3CCOCC3)c3c(c2c1N)CCN(C)C3,nt,nt,nt,nt,4,nt
CCCc1n(CC(O)COCC2CC=CCC2)c2ccccc2[n+]1C (stereo not drawn),8.2µM*,-5%,-18%,10µM*,-15,7
Cc1ccc(-c2cc3ccccc3[nH]2)cc1,nt,nt,nt,nt,1,nt
